# Laboratory results taken from PubChem BioAssay.
# Results filed as inconclusive are left out. Calls of active or inactive are those of the source. Unless noted, the limit is not given here; nearly all actives have AC50 up to about 26 µM.
# How the values were obtained:
# [1] = growth inhibition of DIPG glioma cells, dose response, cell-based, SU-DIPG-XVII, MIPE5.0, CellTiter-Glo, qHTS (AID 1347060); details: SU-DIPG-XVII viability, CellTiter-Glo ATP luminescence;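 as to AC50: cells exposed to compound for 48 hours before viability readout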
# [2] = growth inhibition of DIPG glioma cells, dose response, cell-based, SU-DIPG-XIII, MIPE4.0, CellTiter-Glo, qHTS (AID 1347061; cut-off not given, nearly all actives have AC50 up to about 37 µM;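 also: cells exposed to compound for 48 hours before readout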); details: SU-DIPG-XIII viability, CellTiter-Glo ATP luminescence
# [3] = growth inhibition of DIPG glioma cells, dose response, cell-based, JHH-DIPG-1, MIPE4.0, CellTiter-Glo, qHTS (AID 1347062; cut-off not given, nearly all actives have AC50 up to about 27 µM;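 as to AC50: cells exposed to compound for two days before readout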); details: JHH-DIPG-1 viability, CellTiter-Glo ATP luminescence
# [4] = growth inhibition of DIPG glioma cells, dose response, cell-based, SU-DIPG-IV, MIPE4.0, CellTiter-Glo, qHTS (AID 1347063; cut-off not given, nearly all actives have AC50 up to about 30 µM;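 also: compound exposure lasted 48 hours before the viability readout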); details: SU-DIPG-IV viability, CellTiter-Glo ATP luminescence
# [5] = viability loss in pontine glioma line – cell-based, SU-DIPG-XXV, MIPE5.0, CellTiter-Glo, qHTS, dose response (AID 1347065); details: CellTiter-Glo ATP luminescence;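 also: cells exposed to compound for 48 hours before ATP readout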
# [6] = SU-DIPG-VI glioma cell viability, MIPE4.0 library, CellTiter-Glo luminescence, qHTS (AID 1347066; cut-off not given, nearly all actives have AC50 up to about 30 µM;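 also: cells exposed to compound for 48 hours before readout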); details: CellTiter-Glo ATP luminescence
# [7] = JHH-DIPG-1 glioma cell viability, MIPE5.0 library, CellTiter-Glo luminescence, qHTS (AID 1347067); details: JHH-DIPG-1 glioma viability, CellTiter-Glo ATP luminescence;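 also: cells exposed to compound for 48 hours before readout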
# [8] = SU-DIPG-XXV glioma cell viability, MIPE5.0 library, qHTS (AID 1347068; cut-off not given, nearly all actives have IC50 up to about 30 µM;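 as to IC50: cells exposed to compound for 48 hours before viability readout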)
# [9] = sensitizers of A549 cells to miR-34 induction, primary screen, imaging, A549 dox-inducible miR-34, nuclei and caspase counts (AID 1347080;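 active = compounds whose cell count with miR-34 switched on is under 0.7 times the count with it off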); details: A549 miR-34 inducible, Hoechst nuclei count, 48 h
# [10] = survival rescue of mitochondrial mutant cells in low glucose, primary screen, MELAS cybrids, Rieske KO mouse fibroblasts, CellTiter-Glo (AID 1508586;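 active = mean z-score across replicates of 1.96 or higher in either the MELAS or the Rieske mutant cell line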;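 also: z relative to plate mean and SD of compound and empty wells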)
# [11] = modifiers of HSF1 nuclear foci, imaging, Selleck Cancer Library (AID 1347162; in the data active = plate-normalised HSF1 focus index below about 0.46); details: human cells, at 10 µM; SSMD: measured here: HSF1 foci SSMD mean; cell count: measured here: cell number; plate-normalised HSF1 focus index: stronger effect = lower value
# [12] = ovarian cancer cell viability with rucaparib, profiling panel, oncology-focused library, rucaparib conditional (AID 1508598;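 active = normalized viability below 100% at a tested concentration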); details: patient-derived ovarian cancer cells, CellTiter-Glo viability, 144 h, stronger effect = lower value
# [13] = stronger effect = lower value, cell number ratio, induced over uninduced
# [14] = measured here: relative caspase fold change +Dox/-Dox
# [15] = measured here: total cells with miR-34 induction, stronger effect = lower value
# [16] = measured here: total cells without miR-34 induction
# [17] = MELAS cybrid survival, CellTiter-Glo 48 h, stronger effect = higher value
# [18] = Rieske KO mouse fibroblast survival, CellTiter-Glo 72 h
compound,measurement,setting,value
O=C1CCC[C@@H]2[C@H]3CCC[N+]4([O-])CCC[C@@H](CN12)[C@@H]34 (stereo not given in full),outcome,[1],inactive
same,outcome,[2],inactive
same,outcome,[3],inactive
same,outcome,[4],inactive
same,outcome,[5],inactive
same,outcome,[6],inactive
same,outcome,[7],inactive
same,outcome,[8],inactive
C=C1C(=O)OC(CCCCCCCC)C1C(=O)O (stereo not given),outcome,[1],inactive
same,outcome,[2],inactive
same,outcome,[3],inactive
same,outcome,[4],inactive
same,outcome,[5],inactive
same,outcome,[6],inactive
same,outcome,[7],inactive
same,outcome,[8],inactive
CC(=O)N[C@H]1[C@H](O[C@@H]2c3ccc(c(Cl)c3)Oc3cc4cc(c3O[C@@H]3O[C@H](CO)[C@@H](O)[C@H](O)[C@H]3NC(=O)CCCCCCCC(C)C)Oc3ccc(cc3Cl)C[C@H]3NC(=O)[C@H](N)c5ccc(O)c(c5)Oc5cc(O)cc(c5)[C@H](NC3=O)C(=O)N[C@H]4C(=O)N[C@H]3C(=O)N[C@@H]2C(=O)N[C@@H](C(=O)O)c2cc(O)cc(O[C@H]4O[C@H](CO)[C@@H](O)[C@H](O)[C@@H]4O)c2-c2cc3ccc2O)O[C@H](CO)[C@@H](O)[C@@H]1O,outcome,[1],inactive
same,outcome,[2],inactive
same,outcome,[3],inactive
same,outcome,[4],inactive
same,outcome,[5],inactive
same,outcome,[6],inactive
same,outcome,[7],inactive
same,outcome,[8],inactive
COc1ccc(OC)c(-c2nnc3ccc(-c4ccc(OC)c(O[C@@H]5CCOC5)c4)nn23)c1,AC50,[1],2.95 µM (active)
same,AC50,[2],26.4 µM (active)
same,AC50,[3],7.43 µM (active)
same,AC50,[4],14.8 µM (active)
same,AC50,[5],2.63 µM (active)
same,AC50,[6],11.8 µM (active)
NC[C@H]1O[C@H](O[C@@H]2[C@H](O)[C@@H](O[C@H]3O[C@H](CO)[C@@H](O)[C@H](N)[C@H]3O)[C@H](N)C[C@@H]2N)[C@H](O)[C@@H](O)[C@@H]1O,outcome,[1],inactive
same,outcome,[2],inactive
same,outcome,[3],inactive
same,outcome,[4],inactive
same,outcome,[5],inactive
same,outcome,[6],inactive
same,outcome,[7],inactive
same,outcome,[8],inactive
CC(C)Nc1cc(C(F)(F)F)cc2nc(NC(=O)c3cccnc3)nn12,outcome,[1],inactive
same,outcome,[2],inactive
same,outcome,[3],inactive
same,outcome,[4],inactive
same,outcome,[5],inactive
same,outcome,[6],inactive
same,outcome,[7],inactive
same,outcome,[8],inactive
O=C(Nc1cccc(Nc2ncc(Br)c(NCCc3cnc[nH]3)n2)c1)N1CCCC1,AC50,[1],4.17 µM (active)
same,AC50,[2],16.6 µM (active)
same,AC50,[3],16.6 µM (active)
same,AC50,[4],16.6 µM (active)
same,AC50,[5],1.66 µM (active)
same,AC50,[6],14.8 µM (active)
same,AC50,[7],3.72 µM (active)
same,outcome,[8],inactive
same,fold change,[9]; [13],0.952 (inactive)
same,fold change,[9]; [14],0.914
same,cell count,[9]; [15],2420
same,cell count,[9]; [16],2540
same,z-score,[10]; [17],-0.631 (inactive)
same,z-score,[10]; [18],0.495
COc1nc(-c2ccc3c(c2)OCO3)n(-c2ccc(NC(=O)CSc3ccccc3)cc2)n1,outcome,[1],inactive
same,outcome,[2],inactive
same,outcome,[3],inactive
same,outcome,[4],inactive
same,outcome,[5],inactive
same,outcome,[6],inactive
same,outcome,[8],inactive
same,SSMD,[11],0.993
same,cell count,[11],6960
same,plate-normalised HSF1 focus index,[11],1.06 (inactive)
Cc1[nH]nc2ccc(-c3cncc(OC[C@@H](N)Cc4ccccc4)c3)cc12,AC50,[1],1.66 µM (active)
same,AC50,[2],4.69 µM (active)
same,AC50,[3],1.18 µM (active)
same,AC50,[4],2.64 µM (active)
same,AC50,[5],1.48 µM (active)
same,AC50,[6],10.5 µM (active)
same,AC50,[7],1.48 µM (active)
same,IC50,[8],1.66 µM (active)
CCC[C@@H](C=O)NC(=O)[C@H](CC(C)C)NC(=O)[C@H](CC(C)C)NC(=O)OCc1ccccc1,AC50,[1],0.332 µM (active)
same,AC50,[2],0.935 µM (active)
same,AC50,[3],0.372 µM (active)
same,AC50,[4],0.148 µM (active)
same,AC50,[5],0.186 µM (active)
same,AC50,[6],0.526 µM (active)
same,AC50,[7],0.525 µM (active)
same,IC50,[8],0.59 µM (active)
Cc1cc(Nc2ncnc3ccc(-c4ccc(CNCCS(C)(=O)=O)o4)cc23)ccc1Oc1ccn2ncnc2c1,AC50,[1],23.5 µM (active)
same,AC50,[2],23.5 µM (active)
same,AC50,[3],18.7 µM (active)
same,AC50,[4],14.8 µM (active)
same,AC50,[5],16.6 µM (active)
same,AC50,[6],16.6 µM (active)
same,AC50,[7],20.9 µM (active)
same,outcome,[8],inactive
same,fold change,[9]; [13],0.962 (inactive)
same,fold change,[9]; [14],1.06
same,cell count,[9]; [15],7890
same,cell count,[9]; [16],8200
same,z-score,[10]; [17],1.86 (inactive)
same,z-score,[10]; [18],-0.462
CCN1CCN(Cc2ccc(-c3cc4c(N[C@H](C)c5ccccc5)ncnc4[nH]3)cc2)CC1,AC50,[1],14.8 µM (active)
same,AC50,[2],5.26 µM (active)
same,AC50,[3],13.2 µM (active)
same,AC50,[4],0.0469 µM (active)
same,AC50,[5],18.6 µM (active)
same,AC50,[6],23.5 µM (active)
same,SSMD,[11],1.68
same,cell count,[11],7280
same,plate-normalised HSF1 focus index,[11],1.06 (inactive)
same,viability,"[12]; at 0.000305 µM, OCI-C5x cells, with rucaparib 10 µM, 100% = cells with rucaparib alone",113% (inactive)
same,viability,"[12]; at 0.000305 µM, OCI-C5x cells, without rucaparib",121% (inactive)
same,viability,"[12]; at 0.000305 µM, OCI-P5x cells, with rucaparib 20 µM, 100% = cells with rucaparib alone",97.2% (active)
same,viability,"[12]; at 0.000305 µM, OCI-P5x cells, without rucaparib",117% (inactive)
same,viability,"[12]; at 0.00122 µM, OCI-C5x cells, with rucaparib 10 µM, 100% = cells with rucaparib alone",110% (inactive)
same,viability,"[12]; at 0.00122 µM, OCI-C5x cells, without rucaparib",123% (inactive)
same,viability,"[12]; at 0.00122 µM, OCI-P5x cells, with rucaparib 20 µM, 100% = cells with rucaparib alone",100% (active)
same,viability,"[12]; at 0.00122 µM, OCI-P5x cells, without rucaparib",120% (inactive)
same,viability,"[12]; at 0.00488 µM, OCI-C5x cells, with rucaparib 10 µM, 100% = cells with rucaparib alone",110% (inactive)
same,viability,"[12]; at 0.00488 µM, OCI-C5x cells, without rucaparib",127% (inactive)
same,viability,"[12]; at 0.00488 µM, OCI-P5x cells, with rucaparib 20 µM, 100% = cells with rucaparib alone",108% (inactive)
same,viability,"[12]; at 0.00488 µM, OCI-P5x cells, without rucaparib",118% (inactive)
same,viability,"[12]; at 0.0195 µM, OCI-C5x cells, with rucaparib 10 µM, 100% = cells with rucaparib alone",109% (inactive)
same,viability,"[12]; at 0.0195 µM, OCI-C5x cells, without rucaparib",124% (inactive)
same,viability,"[12]; at 0.0195 µM, OCI-P5x cells, with rucaparib 20 µM, 100% = cells with rucaparib alone",98% (active)
same,viability,"[12]; at 0.0195 µM, OCI-P5x cells, without rucaparib",115% (inactive)
same,viability,"[12]; at 0.0781 µM, OCI-C5x cells, with rucaparib 10 µM, 100% = cells with rucaparib alone",106% (inactive)
same,viability,"[12]; at 0.0781 µM, OCI-C5x cells, without rucaparib",129% (inactive)
same,viability,"[12]; at 0.0781 µM, OCI-P5x cells, with rucaparib 20 µM, 100% = cells with rucaparib alone",102% (inactive)
same,viability,"[12]; at 0.0781 µM, OCI-P5x cells, without rucaparib",123% (inactive)
same,viability,"[12]; at 0.313 µM, OCI-C5x cells, with rucaparib 10 µM, 100% = cells with rucaparib alone",119% (inactive)
same,viability,"[12]; at 0.313 µM, OCI-C5x cells, without rucaparib",146% (inactive)
same,viability,"[12]; at 0.313 µM, OCI-P5x cells, with rucaparib 20 µM, 100% = cells with rucaparib alone",98.7% (active)
same,viability,"[12]; at 0.313 µM, OCI-P5x cells, without rucaparib",112% (inactive)
same,viability,"[12]; at 1.25 µM, OCI-C5x cells, with rucaparib 10 µM, 100% = cells with rucaparib alone",96.1% (active)
same,viability,"[12]; at 1.25 µM, OCI-C5x cells, without rucaparib",114% (inactive)
same,viability,"[12]; at 1.25 µM, OCI-P5x cells, with rucaparib 20 µM, 100% = cells with rucaparib alone",90.3% (active)
same,viability,"[12]; at 1.25 µM, OCI-P5x cells, without rucaparib",118% (inactive)
same,viability,"[12]; at 5 µM, OCI-C5x cells, with rucaparib 10 µM, 100% = cells with rucaparib alone",70.8% (active)
same,viability,"[12]; at 5 µM, OCI-C5x cells, without rucaparib",117% (inactive)
same,viability,"[12]; at 5 µM, OCI-P5x cells, with rucaparib 20 µM, 100% = cells with rucaparib alone",64.4% (active)
same,viability,"[12]; at 5 µM, OCI-P5x cells, without rucaparib",105% (inactive)
CNC1CCC(N(Cc2cccc(-c3ccncc3)c2)C(=O)c2sc3c(F)ccc(F)c3c2Cl)CC1 (stereo not given),AC50,[1],23.5 µM (active)
same,AC50,[2],14.8 µM (active)
same,AC50,[3],26.4 µM (active)
same,AC50,[4],23.5 µM (active)
same,AC50,[5],18.6 µM (active)
same,AC50,[6],23.5 µM (active)
same,AC50,[7],26.3 µM (active)
CC(C)C[C@H](NC(=O)[C@@H](NC(=O)c1cccc(-c2ccccc2)n1)[C@@H](C)O)B(O)O,AC50,[1],0.0456 µM (active)
same,AC50,[2],16.6 µM (active)
same,AC50,[3],0.0526 µM (active)
same,AC50,[4],0.0235 µM (active)
same,AC50,[5],0.0204 µM (active)
same,AC50,[6],0.0662 µM (active)
same,AC50,[7],0.0811 µM (active)
same,IC50,[8],0.0257 µM (active)
CC1(C)O[C@@H]2C[C@H]3[C@@H]4CCC5=CC(=O)C=C[C@]5(C)[C@H]4[C@@H](O)C[C@]3(C)[C@]2(C(=O)CO)O1,outcome,[1],inactive
same,outcome,[2],inactive
same,outcome,[3],inactive
same,outcome,[4],inactive
same,outcome,[5],inactive
same,outcome,[6],inactive
same,outcome,[8],inactive
same,z-score,[10]; [17],-0.574 (inactive)
same,z-score,[10]; [18],0.349
